We go through 40 molecules from PubChem BioAssay (Tox21).

Inconclusive results are not listed. Values without a mark were called inactive. Calls follow the shape of the dose curve; as a rule, active = well fitted cell-killing curve with a large enough effect in the repeat runs; inconclusive = weak or mixed curves, or effect the other way; inactive = flat fitted curve, though single readings scatter.
% is scaled to controls: 0 for no effect and ±100 for the full control effect.

The experiment in a line: qHTS RealTime-Glo MT Cell Viability Assay in HEK293 cells - 0 hour (AID 1224880). Also: top concentration of the series differs between compounds; nearly all actives have a fitted effect of over 45% in size. As to conditions: RealTime-Glo luminescence; series mostly up to 76.8 µM; activity change, negative = cytotoxicity: at the top concentration. An excerpt: U.S. Tox21 Program National Center for Advancing Translational Sciences [NCATS] NIH Chemical Genomics Center [NCGC] U.S. Environmental Protection Agency [EPA] National Institutes of Environmental Health Sciences [NIEHS] National Toxicology Program [NTP] U.S. Food and Drug Administration [FDA] Tox21 Assay Overview: Measure of cell viability is critical in the cell-base assay. Analysis of cell viability is necessary for the characterization of cell responses to cytotoxic drugs and environmental stress. A RealTime-Glo MT Cell Viability Assay to monitor cell viability in real time of continues cell culture during 40 hours of compound treatment was used to screen Tox21 10K library compounds in Hek293 cells. The RealTime-Glo MT Cell Viability Assay is a nonlytic, homogeneous, bioluminescent method to measure cell viability in real time using a simple, plate-based method. The assay involves adding NanoLuc luciferase and a cell-permeant prosubstrate to cells in culture. Viable cells reduce the proprietary prosubstrate to generate a substrate for NanoLuc luciferase. This substrate diffuses from cells into the surrounding culture medium, where it is rapidly used by the NanoLuc Enzyme to produce a luminescent signal. The signal correlates with the number of viable cells, making the assay well suited for cytotoxicity studies.
Tox21 Assay Protocol Summary: The mixture of Hek293 cell suspension and reagents were dispensed at 600cells/6 ul/well in 1536-well tissue culture treated black solid bottom plates using a Multidrop dispenser. After the assay plates were incubated at a 37 C/5% CO2 incubator for 5 hours, 23 nL of compounds dissolved in DMSO, positive and negative controls was transferred to the assay plate by a pintool work station. The plates were incubated at 37 C for 40 hours. The luminescence intensity were measured at 0h, 8h, 16h, 24h, 32h and 40h time points using ViewLux plate reader during compound treatment.
Background: In qHTS, concentration-response curves come from the screen itself.
With `O=C1c2ccccc2C(=O)c2ccccc21`, the activity change, negative = cytotoxicity was 1.83% [at 15.8 µM].
For the molecule `CNCC(=O)c1ccc(O)c(O)c1`, the “activity change, negative = cytotoxicity” value was 6.15% [at 35.3 µM].
For `CC(Cl)(Cl)[N+](=O)[O-]` the value was 2.27%.
For `NC(=S)C(N)=S` the value was 14.6%; for `COc1cc(OC)nc(NC(=O)NS(=O)(=O)c2ncccc2OCC(F)(F)F)n1`, 0.747%; for `ClCCOCOCCCl`, -12.2%.
Consider `CCCCOC(=O)[C@@H](C)Oc1ccc(Oc2ccc(C#N)cc2F)cc1`, for which the “activity change, negative = cytotoxicity” value is -1.44%.
In the case of `ClC(Br)Br`, the “activity change, negative = cytotoxicity” value was 13.7%.
Regarding `CSc1ccc(C(=O)C(C)(C)N2CCOCC2)cc1`, the “activity change, negative = cytotoxicity” value was -1.9%.
For `Cc1coc2c1CCC(C)C2` (stereo not given) the value was -1.83%; for `CCOP(=O)(N=C1SCCS1)OCC`, 17.7%; for `c1ccc(N2CCNCC2)cc1`, 18.8% [at 35.3 µM].
For `CCOP(=S)(OCC)SCSP(=S)(OCC)OCC` the value was 1.65%; for `CC1CN1P(=O)(N1CC1C)N1CC1C` (stereo not given), 1.15%; for `CC(=O)C(Cl)Cl`, 1.59%.
For `O=C(Oc1ccc(Br)cc1)N1CCN2CCC1CC2` the value was 2.46%.
For `COC(C)(C)C`, the “activity change, negative = cytotoxicity” value is 1.93%.
With `OC(c1ccccc1)(c1ccccc1)C1CCNCC1`, the “activity change, negative = cytotoxicity” value was 12.9% [at 35.3 µM].
For `CC(CCc1ccccc1)NC(C)C(O)c1ccc(O)cc1` (stereo not given) the value was 4.34% [at 35.3 µM]; for `CNC(=O)Oc1ccccc1C1OCCO1`, -0.579%.
For `C=C(C)[C@@H]1CC=C(C=O)CC1` the value was -3.28%; for `C(CCOCC1CO1)COCC1CO1` (stereo not given), 5.27%; for `O=C(Cc1ccccc1)OCc1ccccc1`, 4.91%.
For `Nc1cc(Cl)ccc1O` the value was -13.2%; for `Cc1ncsc1CCCl`, 6.74% [at 35.3 µM]; for `OCCSCSCCO`, -5.48%.
With `CCSC(=O)N(CC)C1CCCCC1`, the “activity change, negative = cytotoxicity” value was 18.4%.
For `Nc1c(Br)cc([N+](=O)[O-])cc1[N+](=O)[O-]` the value was 9.17%; for `CSc1nc(N=[N+]=[N-])nc(NC(C)C)n1`, -9.46%; for `CC(CC(C#N)(c1ccccc1)c1ccccc1)N(C)C` (stereo not given), 13.5%.
Take `CC1CCCCC1NC(=O)Nc1ccccc1` (stereo not given): the “activity change, negative = cytotoxicity” value was -8.39%.
`O=C(Nc1ccccc1)c1ccccc1I`: the “activity change, negative = cytotoxicity” value was -9.24%.
For `Cc1ccccc1CO[C@@H]1C[C@@]2(C(C)C)CC[C@]1(C)O2` the value was 0.437%; for `Cc1cccc(C#N)c1`, -0.55%; for `O=C1OC(CCN2CCCCC2)OC1(c1ccccc1)c1ccccc1` (stereo not given), 0.844% [at 35.3 µM].
For the molecule `Cc1cc(C)c(C(=O)P(=O)(C(=O)c2c(C)cc(C)cc2C)c2ccccc2)c(C)c1`, the “activity change, negative = cytotoxicity” value is -3.25%.
On to `CC(C(=O)c1ccccc1)N(C)C` (stereo not given), for which the “activity change, negative = cytotoxicity” value was 1.71% [at 35.3 µM].
Take `CCOP(=S)(OCC)Oc1nc(Cl)n(C(C)C)n1`: the “activity change, negative = cytotoxicity” value is -12.5%.
For `CCCCP(CCCC)CCCC` the value was -0.224%.
`O=[N+]([O-])c1cccc2cccnc12`: the “activity change, negative = cytotoxicity” value was 3.31%.
